Our source for the growth values is PubChem BioAssay (NCI).

Among the test systems are NCI-H23 lung; NCI-H226 lung; NCI-H322M lung; HOP-62 NSCLC; NCI-H460 lung; HOP-92 NSCLC; NCI-H522 lung; A549/ATCC NSCLC; 786-0 renal; COLO 205 colon.
What all share (test): NCI-60 one-dose screen, 48 h (100 = growth as untreated, 0 = no growth, -100 = all killed)
Common to all, as to details: 10 µM unless noted

This is part of a sample that, as a whole, favours compounds with a hit. Of some 83,000 tested, about 20% had one in any assay.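 Percent growth is the endpoint: 0 to 100 indicates growth inhibition (40 means 60% inhibition), 0 means no net growth, and negative values indicate cell death.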 Values without a mark were called inactive. Active and inactive are the calls of the source. Rule for the calls: active = growth percent below 10; inactive = the rest.

Take `CN(C)c1nc(N)c(N=O)c(N)n1`: the growth is 107% in the assay on NCI-H23 lung; 112% in the assay with NCI-H226 lung; 111% with NCI-H322M lung; 107% in the assay with HOP-62 NSCLC; 110% with NCI-H460 lung; 102% in the assay on HOP-92 NSCLC. Also, the growth in the assay with NCI-H522 lung was 106%; in the assay with A549/ATCC NSCLC it was 109%; in the assay with 786-0 renal, 106%; with COLO 205 colon, 127%.

`COc1ccc(/C(=N/O)c2cc(F)c(F)c(OC)c2F)cc1O`: the growth in the assay with NCI-H23 lung is 39.2%; with NCI-H226 lung, 85.7%; in the assay with NCI-H322M lung it was 46%; in the assay on HOP-62 NSCLC it was 21.5%; in the assay with NCI-H460 lung, 9.72% (active); in the assay with HOP-92 NSCLC, 50.8%. The growth is -56.7% (active) with NCI-H522 lung, 42% in the assay with A549/ATCC NSCLC, 45% with 786-0 renal and 62.1% in the assay on COLO 205 colon.

In the case of `COc1cc(C2C=C(C)N=C3SC(C)=NN32)cc(OC)c1OC` (stereo not given), the growth in the assay on NCI-H23 lung is 94.8%; in the assay with NCI-H226 lung, 107%; with NCI-H322M lung, 116%; with HOP-62 NSCLC it was 95.9%; with NCI-H460 lung it was 114%; with HOP-92 NSCLC, 90.9%. In addition, the growth in the assay on NCI-H522 lung was 89.8%; with A549/ATCC NSCLC it was 103%; in the assay with 786-0 renal, 105%; in the assay on COLO 205 colon, 96.3%.

For the compound `O=C(C[N+](=O)[O-])c1ccc(Cl)cc1`, the growth in the assay on NCI-H23 lung was 104%; in the assay on NCI-H226 lung, 110%; with NCI-H322M lung, 112%; with HOP-62 NSCLC, 104%; with NCI-H460 lung, 111%; in the assay with HOP-92 NSCLC it was 101%. The growth is 109% with NCI-H522 lung, 106% in the assay with A549/ATCC NSCLC, 98.5% in the assay on 786-0 renal and 116% with COLO 205 colon.

On to `CCCCCC(=O)OCc1ccccc1`, for which the growth in the assay with NCI-H23 lung is 102%; with NCI-H226 lung it was 103%; with NCI-H322M lung, 102%; in the assay with HOP-62 NSCLC, 97%; with NCI-H460 lung it was 109%; in the assay on HOP-92 NSCLC it was 96.3%. The growth is 85.7% in the assay on NCI-H522 lung, 106% in the assay with A549/ATCC NSCLC, 96.9% with 786-0 renal and 106% with COLO 205 colon.

As for `C=C1C(=O)O[C@H]2[C@H]1CC/C(COC(=O)NCCc1cccc(OC)c1)=C\CC[C@@]1(C)O[C@@H]21`, the growth was 75.1% in the assay on NCI-H23 lung; 41.3% in the assay on NCI-H226 lung; 91.7% in the assay with NCI-H322M lung; 66.6% in the assay on HOP-62 NSCLC; 74.5% in the assay with NCI-H460 lung; 44% in the assay with HOP-92 NSCLC. In addition, the growth with NCI-H522 lung is -30.8% (active); in the assay with A549/ATCC NSCLC it was 79.2%; in the assay with 786-0 renal, 5.24% (active); in the assay with COLO 205 colon, -35.3% (active).

On to `CSc1ccccc1C#C/C=C\C#Cc1ccccc1N1CCCC1=O`, for which the growth was 53.4% in the assay with NCI-H23 lung; 62.5% in the assay with NCI-H226 lung; 91.5% in the assay with NCI-H322M lung; 60.2% in the assay with HOP-62 NSCLC; 24.7% in the assay with NCI-H460 lung; 40.7% in the assay with HOP-92 NSCLC. Also, the growth is 70.5% in the assay with NCI-H522 lung, 63.2% in the assay with A549/ATCC NSCLC, 71.1% in the assay on 786-0 renal and 65.2% in the assay with COLO 205 colon.

`CC1=CNNc2c3ncnc-3ncn21`: the growth with NCI-H23 lung was 98%; in the assay on NCI-H226 lung, 99.7%; with NCI-H322M lung, 107%; in the assay on HOP-62 NSCLC it was 95.4%; in the assay on NCI-H460 lung, 108%; in the assay on HOP-92 NSCLC, 94.7%. Also, the growth with NCI-H522 lung was 96.6%; with A549/ATCC NSCLC it was 100%; with 786-0 renal, 102%; in the assay with COLO 205 colon, 106%.

Turning to `CS(=O)(=O)N(c1cc(-c2ccc3ncnc(Nc4cccc(Cl)c4)c3c2)cnc1Cl)S(C)(=O)=O`, the growth in the assay on NCI-H23 lung was 18.3%; in the assay on NCI-H226 lung, 30.1%; in the assay on NCI-H322M lung it was -1.94% (active); in the assay on HOP-62 NSCLC it was 19.2%; with NCI-H460 lung, 14.1%; in the assay on HOP-92 NSCLC it was -20.5% (active). For the same compound, the growth was 19.6% in the assay on NCI-H522 lung, 9.62% (active) with A549/ATCC NSCLC, 17.5% in the assay with 786-0 renal and 2.1% (active) in the assay on COLO 205 colon.

Consider `C=C1C(=O)O[C@H]2[C@H]1CC/C(Cn1cc(-c3ccccc3C(F)(F)F)nn1)=C\CC[C@@]1(C)O[C@@H]21`, for which the growth was 7.85% (active) with NCI-H23 lung; -45.6% (active) in the assay on NCI-H226 lung; 81.6% with NCI-H322M lung; 37.3% in the assay on HOP-62 NSCLC; 49.1% in the assay on NCI-H460 lung; -70.4% (active) in the assay with HOP-92 NSCLC. Also, the growth is -82.5% (active) in the assay on NCI-H522 lung, 42.9% with A549/ATCC NSCLC, -81.2% (active) in the assay on 786-0 renal and -78.8% (active) with COLO 205 colon.

Regarding `Cc1oc2nc[nH]c(=O)c2c1C(=O)/C=C/c1ccc(Cl)cc1Cl`, the growth in the assay on NCI-H23 lung is 90%; with NCI-H226 lung, 107%; in the assay with NCI-H322M lung, 92.4%; in the assay with HOP-62 NSCLC it was 92.6%; in the assay on NCI-H460 lung, 93.4%; in the assay with HOP-92 NSCLC, 95.5%. The growth with NCI-H522 lung is 39.1%; with A549/ATCC NSCLC it was 78.7%; in the assay with 786-0 renal it was 83.8%; in the assay with COLO 205 colon it was 107%.

Take `COc1ccc(-n2c(C)cc(-c3ccccc3)c2C)cc1`: the growth in the assay with NCI-H23 lung is 33.9%; with NCI-H226 lung it was 57.3%; with NCI-H322M lung, 93.5%; in the assay on HOP-62 NSCLC, 82.4%; with NCI-H460 lung, 46.8%; in the assay on HOP-92 NSCLC, 24.6%. The growth with NCI-H522 lung was 29.5%; with A549/ATCC NSCLC it was 40.7%; with 786-0 renal, 35%; in the assay with COLO 205 colon, 39.4%.

`CSc1ccccc1C#C/C=C\C#Cc1ccccc1N1CCCCC1=O`: the growth with NCI-H23 lung is 103%; in the assay with NCI-H226 lung, 91.2%; with NCI-H322M lung, 110%; in the assay on HOP-62 NSCLC, 88.2%; with NCI-H460 lung, 93.3%; in the assay with HOP-92 NSCLC, 63.8%. Moreover, the growth with NCI-H522 lung was 99.7%; in the assay on A549/ATCC NSCLC it was 48.6%; in the assay on 786-0 renal it was 106%; in the assay on COLO 205 colon, 108%.
